# What was measured:
# [1] = biological target: T1, Aspartate--tRNA(Asp/Asn) ligase (Mycobacterium tuberculosis (strain ATCC 25618 / H37Rv)) (UniProt P9WFW3); assay: Assay for Asp RNA synthetase-1 from Mycobacterium tuberculosis; type: functional; parameters: scale not given: direction of the effect not stated beside the values; conditions: 30 µM; also: in the data most compounds retested in dose-response had high values
# T1 sequence (whole entry): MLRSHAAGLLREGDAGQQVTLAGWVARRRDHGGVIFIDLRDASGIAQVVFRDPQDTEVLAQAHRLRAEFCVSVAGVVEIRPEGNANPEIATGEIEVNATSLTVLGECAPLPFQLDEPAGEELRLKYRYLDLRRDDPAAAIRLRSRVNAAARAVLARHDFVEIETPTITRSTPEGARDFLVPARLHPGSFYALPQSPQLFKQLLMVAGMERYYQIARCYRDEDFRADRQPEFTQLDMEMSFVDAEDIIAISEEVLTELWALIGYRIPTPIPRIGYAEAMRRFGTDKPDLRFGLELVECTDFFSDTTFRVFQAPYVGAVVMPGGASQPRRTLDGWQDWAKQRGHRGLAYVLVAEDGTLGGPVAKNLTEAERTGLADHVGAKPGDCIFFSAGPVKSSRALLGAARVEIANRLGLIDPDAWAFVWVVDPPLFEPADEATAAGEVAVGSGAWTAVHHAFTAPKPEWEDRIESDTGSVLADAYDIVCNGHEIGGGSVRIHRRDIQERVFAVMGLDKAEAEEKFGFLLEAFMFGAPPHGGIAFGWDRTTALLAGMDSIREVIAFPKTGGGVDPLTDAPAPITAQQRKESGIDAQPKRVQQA
# [2] = biological target: Shiga toxin 2 (Escherichia coli O157:H7) (UniProt P09385+P09386); assay: E. coli 0.157:H7 Shiga Toxin SOP - stx2 screening assay; type: functional; parameters: scale not given: direction of the effect not stated beside the values; conditions: 30 µM
SMILES,Percent Effect [1] [%],Percent Effect [2] [%]
Cc1ccccc1CC(=O)N(C)C1CCCC1,-6.33,-21
Cc1nc(CCN(C)C(=O)C2COc3ccccc3C2)no1 (stereo not given),0.743,-10.1
CN1CCN(C2CCN(CC(=O)NCC(F)(F)F)CC2)C1=O,-5.68,-21
Cc1ccc(CNC(=O)CCSCc2csc(C)n2)cn1,-3.37,-2.37
O=C(NCc1cccs1)[C@H]1CC[C@@H]2[C@@H](CCN2c2ncccn2)O1,3.22,-3.66
CCS(=O)(=O)CCNC(=O)c1ccc(-c2ccc(C)cc2)cc1F,7.76,-42.5
Cc1cc(C)n(C2CCCN(C(=O)c3cnc4onc(C)c4c3)C2)n1 (stereo not given),-0.75,15.8
Cc1noc([C@H]2C[C@@H]3CCN(C(=O)N(C)C)C[C@H]3O2)n1,3.32,-1.56
Fc1ccc(OCCCN2CCOC(Cn3cncn3)C2)cc1 (stereo not given),-6.13,-10.5
O=C(c1ccc(Cl)c(Cl)c1)N1CCCC(n2cncn2)C1 (stereo not given),-2.85,15.6
CC(C)S(=O)(=O)NCC1CCCN(C(=O)c2ccc3c(c2)CCC3)C1 (stereo not given),6.5,1.33
CN(C)C(=O)N1C[C@@H]2CC[C@H](C1)N(C(=O)CCCn1cncn1)C2,1.35,4.19
COCCc1ncc(CN2CCC(Oc3ccccc3C)CC2)cn1,1.13,1.32
O=C(NCCN1CCCCC1)c1nc(-c2ccc3cc[nH]c3c2)no1,6.42,-77.4
O=C(NC1CCS(=O)(=O)C1)c1sccc1-c1ccc(F)cc1 (stereo not given),-5.43,3.12
CC(C)CNC(=O)[C@H]1CCS(=O)(=O)[C@@H]2CN(Cc3ccc(Cl)cc3)C[C@H]12,-0.0704,-5.7
N#Cc1ccc(C(=O)N2CCn3c(Cn4cccn4)cnc3C2)cc1,1.54,0.128
O=C(C[C@@H]1COC[C@H]2CN(Cc3ccc(F)cc3)C[C@@H]12)N1CCOCC1,2.03,-38.2
CCN(CC(=O)NC(C)C)S(=O)(=O)N1CCC(C)C1 (stereo not given),2.41,-3.8
CN(Cc1ccco1)C(=O)[C@H]1CSCN1C(=O)OC(C)(C)C,-1.74,10.2
CCc1nnc2n1CCN(Cc1csc(-c3cnn(C)c3)n1)C2,6.46,-29.4
CCCNC(=O)N1CCN(Cc2cc(C)no2)CC1,-0.393,17.7
Cc1ccccc1-c1cc(C(=O)N2CCn3c(C)nnc3C2)[nH]n1,-2.28,-13.5

SMILES,Percent Effect [1] [%],Percent Effect [2] [%]
COc1cc(CNC2CCc3nc(C(C)C)nn3C2)cc2c1OCO2 (stereo not given),1.32,15.4
Cc1ncsc1C(=O)NC1CCN(Cc2cccnc2)CC1,-7.07,-58.8
NC(=O)COc1cccc(C(=O)N2CCCC(n3ccnc3)C2)c1 (stereo not given),0.962,-19.9
CN1CCOC(CNC(=O)Cc2ccccc2F)C1 (stereo not given),-1.99,-8.98
Cc1nc(CN2CCc3nn(C(C)C)c(=O)cc3C2)oc1C,7,0.318
COCC1CN(Cc2ccc(OC)cc2)Cc2nn(C)cc21 (stereo not given),14.5,-22.6
N#Cc1ncn(CC(=O)Nc2cc(Cl)ccc2F)n1,9.55,-46.7
CNC(=O)CS(=O)(=O)C1CCN(S(=O)(=O)C2CC2)CC1,1.09,-3.71
Cc1ccc(N2CCCN(C(=O)C3(C#N)CCCCC3)CC2)nn1,-0.989,4.54
CC1CCN(S(=O)(=O)NCC2CCOc3ccccc3C2)CC1 (stereo not given),0.0297,5.97
NC(=O)C(CNC(=O)Cc1ccc(F)cc1)Cc1ccc(F)cc1 (stereo not given),-1.56,-30.7
COc1ccc(F)cc1C(C)NC(=O)Cn1ccc(=O)n(C)c1=O (stereo not given),0.602,-12.8
CCCNC(=O)c1ccc(NC(=O)c2cccc(OCC)c2)cc1,2.98,-85.2
CCOCC1CN(C(=O)c2cccn2C)Cc2cnn(CC3CC3)c21 (stereo not given),5.55,-5.56
O=C([C@H]1C[C@@H]2CCN(C3CCOCC3)C[C@@H]2O1)N1CCOCC1,1.17,-10.3
CC[C@H](C)Nc1nccc(-c2cnc3sc(C)c(C)n3c2=O)n1,0.808,-27.1
COc1c(C2CCCN2Cc2csc(C(C)C)n2)c(C)nn1C (stereo not given),-1.4,-10.7
Cc1cnn(CCCNC(=O)N2CCCCC(N3CCCC3)C2)c1 (stereo not given),1.48,22.3
CCCC(C)C(=O)NCc1cn2cc(Br)ccc2n1 (stereo not given),1.41,-63.8
CSCc1cccc(C(=O)N2CCN(CC(C)O)CC2)c1 (stereo not given),-0.819,7.3
O=C(Nc1ccc(F)cc1)N1C[C@H]2CC[C@@H]1CN(Cc1cccnc1)C2,0.632,-26.1
CC1CCN(CCNC(=O)c2ccccc2N2CCOCC2)CC1,2.6,-16.9
